Only some compounds are listed: those with a hit (about 2.8% of all), similar ones and a draw of the others.
Giardia kill: Small Molecules that selectively kill Giardia lamblia: qHTS | activity change, % at 7.66 µM, hits read low | Giardia lamblia trophozoite viability | AID 540267, 2011 | 340,000 compounds, 0.15% hits; in the data active means activity change below about -80%; inconclusive means between about -30% and that limit;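 further: parasites exposed to compound for two days anaerobically before the ATP read; on the % scale 0 is the no-effect control and ±100 the full control effect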
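Luminescent ATP signal served as the viability read-out, measured 15-30 min after adding ATP detection reagent to trophozoites that had been incubated with compounds for 48 hrs at 37 deg C anaerobically at 100 cells/well.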
DRD3 agonist: qHTS of D3 Dopamine Receptor Agonist: qHTS. D(3) dopamine receptor (Homo sapiens), P35462. D3R DiscoveRx beta-arrestin cells, luminescence, 90 min. max activation, %. 410,000 compounds, 0.58% hits. AID 652048, 2013; in the data active means max activation above about 30%; further: 0% is about no effect
Target sequence (P35462 whole entry, looked up): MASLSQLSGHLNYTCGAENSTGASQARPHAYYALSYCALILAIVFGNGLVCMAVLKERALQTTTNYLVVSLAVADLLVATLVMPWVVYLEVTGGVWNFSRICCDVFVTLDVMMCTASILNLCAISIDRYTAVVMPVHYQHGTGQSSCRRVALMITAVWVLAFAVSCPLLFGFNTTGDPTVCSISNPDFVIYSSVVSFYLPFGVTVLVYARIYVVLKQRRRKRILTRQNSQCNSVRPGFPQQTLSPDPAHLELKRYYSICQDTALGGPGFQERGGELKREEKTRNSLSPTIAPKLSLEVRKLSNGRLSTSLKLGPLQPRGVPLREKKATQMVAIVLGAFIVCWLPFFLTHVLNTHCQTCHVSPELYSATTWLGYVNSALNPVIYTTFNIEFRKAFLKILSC
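Agonist mode: compounds and dopamine controls were applied to plated cells for 90 min at 37 degrees C after an overnight attachment at 1500 cells/well. Luminescent read-out followed 30 - 60 minutes at room temperature with DiscoveRx detection reagent.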
DRD3 antagonist: qHTS of D3 Dopamine Receptor Antagonist: qHTS | D3R cells, DiscoveRx beta-arrestin luminescence, antagonist mode; stronger effect = lower value | 360,000 compounds, 2.5% hits | max response, negative = inhibition, % | D(3) dopamine receptor (Homo sapiens), P35462; in the data active means max response below about -50%; inconclusive means no clear call, values can overlap the other calls; further: on the % scale 0 is the no-effect control and ±100 the full control effect
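Cells plated overnight at 1500 cells/well, then exposed to library compounds with dopamine controls for 90 minutes at 37 degrees C. DiscoveRx reagent added for 30–60 minutes at room temperature; luminescence read, quantitative HTS format.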
B2AR arrestin: qHTS assay of beta-arrestin-biased ligands of beta2-adrenergic receptor | beta-arrestin recruitment to beta2AR, cell-based reporter | Potency, µM (top dose mostly 46.1 µM), for inactives: top-dose activation, most hits filed as activators | 330,000 compounds, 0.02% hits; active means well fitted activation curve with a large enough effect; inconclusive means small, poorly fitted or top-dose-only effect;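 further: potency means the concentration at half of the fitted maximal effect; 0% = DMSO controls and full agonism = EC100 isoproterenol or metaproterenol; nearly all actives have a fitted effect of over 65% in size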
The depositor's hits bear a star; ? = inconclusive; . = no result given.

SMILES	Giardia kill	DRD3 agonist	DRD3 antagonist	B2AR arrestin
Cc1cc(C(=O)Nc2ncn[nH]2)ccc1[N+](=O)[O-]	7	34*	-10	0%
CCC1CCc2sc(C(=O)NC3CCN(Cc4ccccc4)CC3)cc2C1 (stereo not drawn)	-6	-32	-72*	-1%
O=C(NCc1ccco1)c1cccc2c1C(=O)c1ccc(N3CCC(Cc4ccccc4)CC3)cc1S2(=O)=O	2	31*	68	0%
Cc1ccc(C(c2sc3nc(-c4ccco4)nn3c2O)N2CCN(Cc3ccccc3)CC2)cc1 (stereo not drawn)	.	-2	.	.
C#CC(=O)N(c1cccc(OC)c1)C(C(=O)NC1CCCC1)c1cccs1 (stereo not drawn)	3	-31	-63*	1%
c1ccc(Cn2c(CNc3nc4ccccc4n3CCN3CCCCC3)nc3ccccc32)cc1	19	-18	?	0%
Cc1ccc(C(=O)c2oc3ccccc3c2NC(=O)c2cc(=O)c3cc(C)ccc3o2)cc1	.	-16	.	.
Cc1ccc(NS(=O)(=O)c2cccc(C(=O)NC3CCN(Cc4ccccc4)CC3)c2)c(C)c1	-4	-20	-97*	.
COc1ccc(C(=O)NC2CC(=O)N(c3ccc4c(c3)OCCO4)C2)cc1 (stereo not drawn)	.	0	.	.
Cc1cccnc1NC(=O)c1ccc([N+](=O)[O-])o1	?	7	-8	-1%
CCCCNc1ncnc2c1nnn2C	.	-16	.	.
CN1CCN(CC(O)c2ccccc2)CC1 (stereo not drawn)	.	.	.	0%
Cc1ccsc1C=C1C(=O)c2ccccc2C1=O	3	-3	-56*	0%
O=C(Nc1ccc(S(=O)(=O)N2CCCC2)cc1)c1ccc([N+](=O)[O-])o1	-81*	-14	?	0%
O=C(c1c(F)cccc1F)N1CCN(CCOc2ccccc2)CC1	12	9	?	0%
Cc1ccc(N(C)C(=O)Cn2ncc3c([nH]c4ccccc43)c2=O)cc1C	.	7	.	.
COc1ccc(S(=O)(=O)c2c(N)n(Cc3ccco3)c3nc4ccccc4nc23)cc1	19	-4	-71*	-1%
Cc1ccc([N+](=O)[O-])c(OCCN2CCCCCC2)c1	34	-14	-90*	-1%
COC(=O)c1c(-c2ccc(OC)cc2)oc2ccc(-c3ccc(OC)nc3)cc12	-5	40*	22	0%
CCOc1ccc(N2CC(NC(=O)Cc3ccccc3)CC2=O)cc1 (stereo not drawn)	.	-10	.	.
COc1ccc(C(CNC(=O)COc2ccccc2)N2CCOCC2)cc1 (stereo not drawn)	2	-25	-23	0%
CC(=O)N(c1ccc(Cl)cc1)c1cn(C(C)=O)c2ccccc12	19	10	-2	0%
S=C(Nc1ccc(Cl)cc1Cl)NC1CCN(Cc2ccccc2)CC1	-5	-6	-28	-1%
C#CC(C)(CC)NC(=O)c1cnn2c(C(F)F)cc(-c3ccccc3OC)nc12 (stereo not drawn)	.	64*	.	.
COC(=O)C1=C[C@@H](C(=O)OC)C2C3=C(C(=O)[C@@]2(C)NC(=O)c2ccccc2)[C@H](c2ccccc2)n2c(=O)n(-c4ccccc4)c(=O)n2[C@@H]3C1 (stereo partly drawn)	-4	.	.	.
SMILES	Giardia kill	DRD3 agonist	DRD3 antagonist	B2AR arrestin
CN1CCC(OC(c2ccccc2)c2ccc(Cl)cc2)C1 (stereo not drawn)	5	-17	-74*	.
O=C(NCCN1CCOCC1)C1(C(F)(F)F)C/C(=C/CCO)CCCO1 (stereo not drawn)	15	.	.	.
CCOC(=O)C1CCN(Cc2ccc(OC)c(OCc3ccccc3)c2)CC1	1	-18	-65*	0%
Cc1ccc(C(=O)c2cn(Cc3ccccc3)c3nc(C)ccc3c2=O)cc1	.	15	.	.
O=C(O)c1cc([N+](=O)[O-])cc2c1nnn2O	8	-25	-68*	0%
Cc1ccc(C)c(S(=O)(=O)c2nnn3c2nc(NC(C)C)c2sccc23)c1	.	6	.	.
CCOc1ccc(-c2nnc(SCC(=O)Nc3cccc(C#N)c3)o2)cc1	.	-9	.	.
CC(=O)c1ccc(S(=O)(=O)N2CCN(CCOc3ccc(Br)cc3)CC2)cc1	-9	49*	-22	0%
CSc1nc(NCC(C)C)c2c3c(sc2n1)CN(C)CC3	-3	-11	-72*	1%
CCc1cc2c(=O)[nH]c(-c3ccccn3)nc2s1	-7	-22	-68*	?
Cc1ccc(OCC(O)Cn2c(=N)n(CCN3CCCCC3)c3ccccc32)cc1 (stereo not drawn)	-15	-10	-63*	0%
COC(=O)CN1C(C)=Nc2ccc(C)cc2C1c1ccccc1 (stereo not drawn)	-25	-9	7	0%
COc1ccc(-c2ccc3oc(-c4ccc(OC)cc4)c(C#CCO)c3c2)cc1	-22	58*	111	.
CC(=O)Nc1ccc(NC(=O)c2nc(S(=O)(=O)Cc3ccccc3)ncc2Cl)cc1	-23	-1	-29	0%
COc1cccc(C(=O)NCCSc2c(-c3ccc(F)cc3)[nH]c3ccccc23)c1OC	.	0	.	.
CN(CC(=O)Nc1cccc(Cl)c1)S(=O)(=O)c1ccc2[nH]c3c(c2c1)CCCC3	.	4	.	.
O=C(Cn1c(=O)nc(-c2ccccc2)c2cc(Cl)ccc21)NCCc1ccccc1	.	4	.	.
COC(=O)c1ccccc1NC1=C/C(=N\S(=O)(=O)c2cccs2)c2ccccc2C1=O	8	-48	-93*	0%
Cc1cccc(/C=C/C(=O)c2ccc([N+](=O)[O-])o2)c1	?	-6	-58*	5%
Cc1ccccc1N1CCN(Cc2ccc(Br)o2)CC1	1	-6	-58*	1%
COC(=O)c1ccccc1NC(=O)c1ccccc1OC	-9	6	-15	0%
O=S(=O)(c1cccnc1)N1CCN(c2nc(-c3cccs3)nc3ccccc23)CC1	-6	.	.	.
O=C(/C=C/c1ccc([N+](=O)[O-])cc1)c1cccs1	-19	-3	-10	0%
Cc1nn(-c2nc3ccccc3[nH]2)c(=O)c2ccccc12	-97*	6	0	0%
CCc1ccc(-n2nc(CO)c(C(=O)NCc3ccccc3Cl)n2)cc1	.	4	.	.
CCOc1ccc(C(=O)NCC(c2ccco2)S(=O)(=O)c2cccs2)cc1 (stereo not drawn)	.	7	.	.
CCCCNC(=O)Oc1cccc(N2CCCC2=O)c1	1	5	-69*	0%
